Results reported in PubChem BioAssay (NCI).
“And” between values parts separate entries of the source, which are not always exact repeats. Identical values can stand only once. This is part of a sample that, as a whole, favours compounds with a hit. Of some 83,000 tested, about 20% had one in any assay.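 Negative percent growth values reflect cell death: -40 means 40% of the cells present at the start died, and -100 means all died.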 Values without a mark were called inactive. The source made the active and inactive calls.

Each compound was assayed on SK-OV-3 ovarian (assay: NCI-60 one-dose screen, 48 h (100 = growth as untreated, 0 = no growth, -100 = all killed)). Conditions: 1 µM.
Description: Growth inhibition of the SK-OV-3 human tumor cell line is measured as a screen for anti-cancer activity. Cells are grown in 96 well plates and exposed to the test compound for 48 hours. Compounds are tested at a single concentration, which is 10^-5 M for most compounds. The reported endpoint is percent growth (GI% or GIPRCNT), where numbers from 0 - 100% represent growth inhibition, and numbers from -100% - 0 represent cell death. For example, a value of 40 represents 60% growth inhibition. A value of 0 means no net growth occurred over the course of the experiment. A value of -40 indicates 40% of cells at the beginning of the experiment died by the end of the experiment. A value of -100 means all cells are dead at the end of the experiment.
NCI-60 Human Tumor Cell Lines Screen was performed using the standard one-dose NCI protocol, which is described in more detail at https://dtp.cancer.gov/discovery_development/nci-60/default.htm.
Compounds with GIPRCNT values below 10 were considered active. Activity score was based on GIPRCNT using the following formula: […]
Score is 0 for GIPRCNT values of 100 or above, 50 for GIPRCNT values of 0, and 100 for GIPRCNT values of -100.
`CC/C(=C(/c1ccc(O)cc1)c1ccc(OCCN(C)C(=O)COCCOCCNC(=O)c2ccc3c(c2)CN([C@@H]2CCC(=O)NC2=O)C3=O)cc1)c1ccccc1` showed a growth of 91.1%.

Same assay, conditions: 10 µM
`CC/C(=C(/c1ccc(O)cc1)c1ccc(OCCN(C)C(=O)COCCOCCNC(=O)c2ccc3c(c2)CN([C@@H]2CCC(=O)NC2=O)C3=O)cc1)c1ccccc1` gave a growth of 92.8%.

Same assay, conditions: 10 µM unless noted
`COc1cc(CNC(=O)C[C@H](C)CCC=C(C)C)ccc1OCc1cn(-c2ccccc2Cl)nn1` showed a growth of 83%. `O=C(NNC(=S)NCCc1ccccc1)c1ccc(OCc2nc3ccc(Cl)cc3[nH]2)cc1` showed a growth of 102%. In the case of `C=CCn1c(O)c(N=Nc2nc(-c3cc4ccccc4oc3=O)cs2)c2ccccc21`, the growth is reported as 112%. For `O=C(CSc1nc2c(c(=O)[nH]1)CCCC2)Nc1ccccc1C(=O)O`, the growth was 106%. Compound `COc1ccc(NC(=O)NN2C(=O)c3ccccc3N(C)C2c2ccc(OC)cc2)cc1` (stereo not given) has a growth of 101%. Compound `C=CCSc1nnc(-c2ccc(-c3nc4ccccc4[nH]3)cc2)o1` has a growth of 96.1%. In the case of `N#CC1=C(c2cccs2)Nc2c(c(-c3ccccc3)nn2-c2ccccc2)C12C(=O)Nc1ccc(Br)cc12` (stereo not given), the growth is reported as -0.147% (active). For `COc1ccc2c(c1)c(-c1cc(N)n3nc(-c4c[nH]c5ccccc45)cc3n1)cn2C`, the growth was -55.6% (active). `O=C(N/N=C/c1ccsc1)c1[nH]c2ccc(Br)cc2c1-c1ccccc1` was tested, and the growth was -36.9% (active). In the case of `COc1cc(C2CC(c3ccc(F)cc3)=Nc3c(N)nc(N)nc3N2)ccc1Oc1nc(Nc2ccc(F)cc2)nc(N(C)C)n1` (stereo not given), the growth is reported as 86.8%. Work on `COC(=O)c1cc(C(C)=O)n2c3ccccc3c3ccccc3c12` yielded a growth of 99.3%. Compound `COc1ccc(N=Nc2c(N)nn3c(N)c(C#N)c(-c4ccc(C)cc4)nc23)cc1` has a growth of 90.2%. Work on `O=C(CSc1nnc(-c2ccc(-c3nc4ccccc4[nH]3)cc2)o1)Nc1ccc(Br)cc1` yielded a growth of 79%. For `O=C(Cn1c(-c2ccccc2)nc2ccccc21)N=Nc1c(O)[nH]c2ccc(Br)cc12`, the growth was -47.9% (active). For `O=C(N/N=C/c1occc1Br)c1[nH]c2ccc(Br)cc2c1-c1ccccc1`, the growth was -85.3% (active). Work on `CC1=C(C(=O)Nc2ccccc2)C(c2cccc(Cl)c2Cl)n2c(nc3ccccc32)N1` (stereo not given) yielded a growth of 84.3%. For `CC1CCc2c(sc3nc(SCC(=O)c4cccc(Br)c4)n(-c4ccccc4)c(=O)c23)C1` (stereo not given), the growth was 58%. `N/C(=N\c1nc2ccc([N+](=O)[O-])cc2s1)NC(=O)Nc1ccccc1Cl` showed a growth of 24.2%. Work on `O=C1/C(=C/c2cnc(-c3ccccc3)s2)SC(=S)N1Cc1ccc2c(c1)OCO2` yielded a growth of 35.6%. With `O=[N+]([O-])c1cccc(-c2nnc3c(/C=C/c4ccc(F)cc4)nc4ccccc4n23)c1` the growth was 101%. Compound `N#CC1=C(c2cccs2)Nc2c(c(-c3ccccc3)nn2-c2ccccc2)C12C(=O)Nc1ccc(Cl)cc12` (stereo not given) has a growth of 59%. In the case of `Cc1ccc(C2CC(c3ccc(NC(=S)Nc4ccccc4)cc3)=NN2c2ccc(S(N)(=O)=O)cc2)cc1` (stereo not given), the growth is reported as 41.5%. `Nc1cc(-c2c[nH]c3ccc(Br)cc23)nc2cc(-c3c[nH]c4ccccc34)nn12` was tested, and the growth was -43.6% (active). In the case of `COc1cc(C2CC(c3ccc(C(F)(F)F)cc3)=Nc3c(N)nc(N)nc3N2)ccc1Oc1nc(Nc2ccc(F)cc2)nc(N(C)C)n1` (stereo not given), the growth is reported as 90.8%. Compound `Cc1nc(N)ncc1-c1ccc2ncnc(N3CCc4cc(F)c(Cl)cc43)c2c1` has a growth of 56.5%. With `COc1cc(/C=C/C(=O)c2cnn(-c3cc(=O)[nH]c4ccc(C)cc34)c2C)cc(OC)c1OC` the growth was 24.7%. With `N#Cc1c(NC(=O)N2CCOCC2)n(-c2ccc(OC(F)(F)F)cc2)c2cc(F)ccc12` the growth was 120%. `O=C(Nc1ccc(-c2ccc3c(c2)NC(=O)/C3=C\c2ccc[nH]2)cc1)Nc1ccc(Cl)c(C(F)(F)F)c1` was tested, and the growth was 68.3%. `COc1c2c(cc3c1C(CCc1ccccc1)N(C)CC3)OCO2` (stereo not given) was tested, and the growth was -6.7% (active). `CN(C)c1nc(NCCNS(=O)(=O)c2ccc(C3=Nc4c(N)nc(N)nc4NC(c4ccc(C(F)(F)F)cc4)C3)cc2)nc(N2CCOCC2)n1` (stereo not given) gave a growth of 55.8%. In the case of `Cc1ccc(-c2cc(-c3ccccc3)[nH]c(=O)c2C#N)cc1`, the growth is reported as 107%. With `Nc1nnc(CS(=O)(=O)c2ccccc2)s1` the growth was 104%. For `Nc1nnc(-c2cncc(Br)c2)c(-c2c[nH]c3ccc(Br)cc23)n1`, the growth was 98.7%. With `CS(=O)(=O)Nc1cccc(-n2c(COc3ccc(OC(F)(F)F)cc3)nc3ccccc32)c1` the growth was 76% and 95.4%. Work on `O=C(CSc1nc2sc3c(c2c(=O)n1-c1ccc(Cl)cc1)CCCC3)NNC(=O)c1ccc(Br)cc1` yielded a growth of 80.8%. `O=C(N/N=C/c1ccc(Br)o1)c1[nH]c2ccc(Br)cc2c1-c1ccccc1` showed a growth of 22%. `O=c1ccc(Cn2c(C(F)(F)F)cc3c(Cl)ncnc32)c[nH]1` gave a growth of 119%. For `O=C(N/N=C/c1ccc(Cl)o1)c1[nH]c2ccc(Br)cc2c1-c1ccccc1`, the growth was 4.66% (active).
